Most compounds without a hit are left out; they make up all but 28% or so of the library.
CYP2C9 act: human CYP2C9 activators, primary screen, biochemical, luminescence; recombinant CYP2C9, luciferin-H conversion; active compounds read high; factor 1 = untreated enzyme, 0 = blocked; activation factor at 5 µM; 1.4% of 96,000 active; AID 1024, 2008;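 active = activation factor of 2 or more for CYP2C9 at a 5 µM dose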;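 note: 0 = sulfaphenazole-blocked wells and 1 = vehicle-only wells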
CYP2C9 inh: blockers of cytochrome P450 2C9 activity – biochemical, luminescence, ADME assay, primary screen; P11712; AID 777, 2007; CYP2C9 Supersomes, luciferin-H conversion; inhibition, % at 5 µM; 20% of 96,000 active;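 active = blocking of liver enzyme CYP2C9 beyond about 50% at 5 µM, limit read from the data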
CYP2C19 activ: human CYP2C19 activators, primary screen, biochemical, luminescence | recombinant CYP2C19, luciferin-H EGE luminescence; active compounds read high; 0 = fully inhibited enzyme, 1 = untreated enzyme | 96,000 tested, under 10 active | activation factor at 5 µM;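 active = activation factor of at least 2 at 5 µM in the primary screen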;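 note: 0 = wells with 2.5 mM tranylcypromine and 1 = vehicle-only wells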
CYP2C19 inh: blockers of cytochrome P450 2C19 activity – biochemical, luminescence, ADME assay, primary screen; P33261; CYP2C19 Supersomes, luciferin-H EGE luminescence, 30 min; inhibition, % at 5 µM; 21% of 96,000 active; AID 778, 2007;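 active = CYP2C19 inhibition above a set limit at 5 µM in the primary screen, cut at about 50% in these data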;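 note: plate controls were negative control wells for no effect and 2.5 mM tranylcypromine positive control for full effect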
PLK1 kinase inh: human PLK1 kinase inhibitors, primary screen, biochemical, TR-FRET. Serine/threonine-protein kinase PLK1 (Homo sapiens), P53350. recombinant PLK1 kinase, TR-FRET peptide phosphorylation. inhibition, % at 10 µM. 0.53% of 97,000 active. AID 619, 2007;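 active = inhibition of 50% or more in the single-concentration screen; inactive = inhibition below 50%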;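 note: 0% = DMSO max control and 100% = H-89 dihydrochloride min control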
Target sequence (P53350 whole entry, looked up): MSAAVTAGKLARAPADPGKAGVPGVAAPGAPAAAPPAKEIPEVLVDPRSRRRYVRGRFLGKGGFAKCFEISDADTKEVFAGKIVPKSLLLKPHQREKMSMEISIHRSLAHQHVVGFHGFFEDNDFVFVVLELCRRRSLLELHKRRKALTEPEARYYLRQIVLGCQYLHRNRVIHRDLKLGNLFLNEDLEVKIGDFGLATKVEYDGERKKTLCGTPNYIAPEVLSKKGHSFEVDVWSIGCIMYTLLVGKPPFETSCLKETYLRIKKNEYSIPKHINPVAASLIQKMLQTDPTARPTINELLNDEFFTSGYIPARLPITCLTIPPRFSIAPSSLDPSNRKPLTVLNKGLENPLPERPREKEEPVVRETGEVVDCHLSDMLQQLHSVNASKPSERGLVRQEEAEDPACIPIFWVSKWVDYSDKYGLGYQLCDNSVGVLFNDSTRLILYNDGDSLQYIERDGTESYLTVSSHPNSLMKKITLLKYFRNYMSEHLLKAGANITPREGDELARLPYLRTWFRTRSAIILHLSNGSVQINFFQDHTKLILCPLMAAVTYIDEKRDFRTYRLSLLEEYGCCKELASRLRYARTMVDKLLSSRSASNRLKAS
PLK1 PBD inh: Plk1 polo box domain binding inhibitors, primary screen, biochemical, fluorescence polarization; inhibition, %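 (tested at about 20 µM)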; Plk1 PBD phosphopeptide binding; 0.13% of 97,000 active; AID 693, 2007; in the data active = inhibition above about 34%, passing the limit was not always enough
Starred values were filed as active, the others as inactive.

For C=CCSc1nn2c(=O)c3ccccc3nc2s1 the results were CYP2C9 act 0.6, CYP2C9 inh 42, CYP2C19 activ 0.6, CYP2C19 inh 43, PLK1 kinase inh -14 and PLK1 PBD inh 8.
`O=C1C2C3CCCC3=C3CCCC3C2C(=O)N1c1ccc(Cl)cc1` (configuration not stated) gave CYP2C9 act 0.5, CYP2C9 inh 54*, CYP2C19 activ 0.2, CYP2C19 inh 75*, PLK1 kinase inh -7 and PLK1 PBD inh 3.
CC(C)C(NC(=O)CSc1ccc(Cl)cc1)C(C)C was read as CYP2C9 act 0.3, CYP2C9 inh 66*, CYP2C19 activ 0, CYP2C19 inh 100*, PLK1 kinase inh -6 and PLK1 PBD inh -4.
Screening Cc1cc(N2CCOCC2)nc2ccccc12 returned PLK1 kinase inh -10 and PLK1 PBD inh -12.
Screening CC(C)(C)NC(=O)c1ccc2c(c1)N(CC(=O)N1CCN(c3ccc(F)cc3)CC1)C(=O)C(C)(C)O2 returned CYP2C9 act 0.4, CYP2C9 inh 60*, CYP2C19 activ 0.2, CYP2C19 inh 79*, PLK1 kinase inh -6 and PLK1 PBD inh -26.
`O=C(c1cccc(F)c1)N1CCN(CC2CC3C=CC2C3)CC1` (configuration not stated) gave CYP2C9 act 0.7, CYP2C9 inh 32, CYP2C19 activ 0.1, CYP2C19 inh 90*, PLK1 kinase inh -2 and PLK1 PBD inh 13.
Cc1ccc(-c2nc(NCCN3CCOCC3)c3ccccc3n2)cc1 was read as CYP2C9 act 0.3, CYP2C9 inh 72*, CYP2C19 activ 0.4, CYP2C19 inh 59*, PLK1 kinase inh -8 and PLK1 PBD inh 4.
CCCc1nc(NCc2ccccn2)c2nnn(Cc3ccccc3F)c2n1 was read as CYP2C9 act 0.9, CYP2C9 inh 9, CYP2C19 activ 0.7, CYP2C19 inh 31, PLK1 kinase inh -3 and PLK1 PBD inh 3.
CCCCn1nnnc1SCC(=O)N1CCCC1 was read as CYP2C9 act 1.1, CYP2C9 inh -9, CYP2C19 activ 1, CYP2C19 inh 1, PLK1 kinase inh -8 and PLK1 PBD inh -3.
COc1cc2c(C(=O)N3CCN(c4ccccc4C)CC3)c(C)oc2cc1Br was read as CYP2C9 act 0.3, CYP2C9 inh 72*, CYP2C19 activ 0.4, CYP2C19 inh 60*, PLK1 kinase inh -11 and PLK1 PBD inh -14.
`N#Cc1c(C(F)(F)F)cc(-c2cccc(Cl)c2)[nH]c1=O` gave CYP2C9 act 0.4, CYP2C9 inh 61*, CYP2C19 activ 1.1, CYP2C19 inh -8, PLK1 kinase inh -10 and PLK1 PBD inh -32.
Screening O=C(CSc1nccc(=O)[nH]1)c1ccccc1Br returned CYP2C9 act 0.4, CYP2C9 inh 55*, CYP2C19 activ 0.9, CYP2C19 inh 11, PLK1 kinase inh -12 and PLK1 PBD inh 14.
Screening COc1c(Cl)cc(Cl)cc1/C=N/n1cnnc1 returned CYP2C9 act 1, CYP2C9 inh -1, CYP2C19 activ 1, CYP2C19 inh -2, PLK1 kinase inh -1 and PLK1 PBD inh -13.
`O=C(C1CC1)N1CCc2cc(Br)cc(S(=O)(=O)N3CCCCCC3)c21` gave CYP2C9 act 0.8, CYP2C9 inh 21, CYP2C19 activ 0.1 and CYP2C19 inh 90*.
`COc1ccc(C2=CC(c3ccc(OC)c(OC)c3)n3nnnc3N2)c(OC)c1` (configuration not stated) gave CYP2C9 act 0, CYP2C9 inh 97*, CYP2C19 activ 0.1, CYP2C19 inh 90*, PLK1 kinase inh -5 and PLK1 PBD inh -3.
`O=C(NC(C(=O)c1ccccc1)N1CCOCC1)c1cccs1` (configuration not stated) gave CYP2C9 act 0, CYP2C9 inh 96*, CYP2C19 activ 0.1, CYP2C19 inh 94*, PLK1 kinase inh -12 and PLK1 PBD inh -19.
CCc1nn(CC(=O)N2CCN(Cc3ccc4c(c3)OCO4)CC2)c(=O)c2cc3occc3n12 was read as PLK1 kinase inh -6 and PLK1 PBD inh -9.
`O=S(=O)(c1ccccc1C(F)(F)F)N1CCC(n2cnc3ccccc32)CC1` gave CYP2C9 act 0.3, CYP2C9 inh 71*, CYP2C19 activ 0.1, CYP2C19 inh 88*, PLK1 kinase inh 0 and PLK1 PBD inh -12.
Screening Cc1nn(-c2ccccc2)c2nc(-c3ccncc3)cc(C(=O)NCc3ccco3)c12 returned CYP2C9 act 0.1, CYP2C9 inh 94*, CYP2C19 activ 0.1, CYP2C19 inh 91*, PLK1 kinase inh 6 and PLK1 PBD inh 16.
`c1ccc(CNc2cnccn2)cc1` gave PLK1 kinase inh -1 and PLK1 PBD inh -1.
`O=C(Nc1ccccc1)N(Cc1cccs1)C1CCCC1` gave CYP2C9 act 0.1, CYP2C9 inh 85*, CYP2C19 activ 0.5, CYP2C19 inh 51*, PLK1 kinase inh -10 and PLK1 PBD inh 28.
Screening CCOC(=O)c1c(COC(=O)c2ccco2)nc2ccccc2[n+]1[O-] returned CYP2C9 act 0.8, CYP2C9 inh 19, CYP2C19 activ 0.9, CYP2C19 inh 14, PLK1 kinase inh -8 and PLK1 PBD inh -13.
C/C(=C\C(=O)O)C12CC3CC(CC(C3)C1)C2 was read as CYP2C9 act 0.9, CYP2C9 inh 10, CYP2C19 activ 1.1, CYP2C19 inh -5, PLK1 kinase inh -31 and PLK1 PBD inh -17.
`O=C(COc1ccccc1O)Nc1ccccc1Cl` gave CYP2C9 act 1, CYP2C9 inh 5, CYP2C19 activ 0.6, CYP2C19 inh 37, PLK1 kinase inh -16 and PLK1 PBD inh 19.
Screening Cc1ccc2oc(C(=O)Nc3c(C)n(C)n(-c4ccccc4)c3=O)c(C)c2c1 returned PLK1 kinase inh -6 and PLK1 PBD inh -3.
`Cc1ccc2[nH]c3c(=O)n(CCc4cnc[nH]4)cnc3c2c1` gave CYP2C9 act 0, CYP2C9 inh 97*, CYP2C19 activ 0, CYP2C19 inh 99*, PLK1 kinase inh -1 and PLK1 PBD inh 9.
`O=C(Nc1cc(Cl)cc(Cl)c1)c1cccc(OC(F)F)c1` gave CYP2C9 act 0.7, CYP2C9 inh 34, CYP2C19 activ 0.8, CYP2C19 inh 16, PLK1 kinase inh -10 and PLK1 PBD inh 3.
COC(=O)c1ccc(C)c(NC(=O)CN(c2cc(OC)ccc2OC)S(C)(=O)=O)c1 was read as CYP2C9 act 0.7, CYP2C9 inh 29, CYP2C19 activ 0.4, CYP2C19 inh 56*, PLK1 kinase inh -2 and PLK1 PBD inh -13.
For CCOc1ccc(Br)cc1S(=O)(=O)NCCN(C)C the results were CYP2C9 act 1.1, CYP2C9 inh -8, CYP2C19 activ 1.1, CYP2C19 inh -14, PLK1 kinase inh -21 and PLK1 PBD inh 14.
Screening CCC1Oc2ccc(C)cc2N(Cc2cccc(C)c2)C1=O (configuration not stated) returned CYP2C9 act 0.8, CYP2C9 inh 21, CYP2C19 activ 0.8, CYP2C19 inh 19, PLK1 kinase inh -5 and PLK1 PBD inh 14.
